This is a sample that favours compounds with a hit; in the whole collection about 4% have one here.
Mtb bLac sens – beta-lactam sensitization of Mtb H37Rv; actives 0.27% (n = 330,000); M. tuberculosis H37Rv growth with meropenem, percent inhibition; AID 434955; inhibition, % at 25 µM; call rule not given here;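 further: growth measured after seven days incubation then overnight dye step; 0% = bacteria only wells and 100% = bacteria with antibiotic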
RecA intein inh – Mtb RecA intein splicing inhibition; inhibition, % (no concentration beside the values); P9WHJ3; AID 2221; actives 0.75% (n = 290,000); cell-free RecA intein splicing, fluorescence; in the data active means inhibition above about 30%;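 further: 0% = vehicle wells and 100% = reference inhibitor control wells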
Rv3671c protease – Rv3671c (M. tuberculosis) protease inhibition. actives 0.048% (n = 320,000). P9WHR9. inhibition, % at 5.96 µM. AID 2606; in the data active means inhibition above about 38%;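 further: extracellular domain of Rv3671c used as enzyme; 0% = enzyme with DMSO and 100% = no enzyme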
GDH-TPI counter-1 – counter-screen for M. tuberculosis FBA inhibitors: GDH-TPI coupled enzymes | AID 588335 | inhibition, % at 4.8 µM | actives 1.2% (n = 360,000) | GDH-TPI coupled enzyme counterscreen, NADH absorbance; in the data active means inhibition above about 30%;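 further: 0% = DMSO wells and 100% = wells lacking the enzyme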
Mtb UGM inh – blocks M. tuberculosis UGM enzyme. P9WIQ1. inhibition, % at 10 µM. actives 0.06% (n = 320,000). purified UGM, fluorescence polarization probe displacement. AID 504406; in the data active means inhibition above about 10%, passing the limit was not always enough
FBA Mtb inh – inhibits M. tuberculosis FBA enzyme; P9WQA3; purified M. tuberculosis FBA, fluorescence read-out; inhibition, % at 1 µM; actives 2.3% (n = 360,000); AID 588726;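 further: 0% = vehicle and 100% = reference inhibitor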
Mtb FBA confirm – confirmation of M. tuberculosis fructose-bisphosphate aldolase inhibitors. actives 78% (n = 5,600). purified M. tuberculosis FBA, fluorescence read-out. AID 651616. inhibition, % at 1 µM. shares compounds with FBA Mtb inh;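 further: 0% = vehicle wells and 100% = reference inhibitor wells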
GDH-TPI counter-2 – counter-screen for M. tuberculosis FBA inhibitors: GDH-TPI coupled enzyme inhibition | shares compounds with FBA Mtb inh | GDH-TPI coupled enzyme counterscreen, fluorescence | inhibition, % at 1 µM | actives 81% (n = 5,600) | AID 652141; in the data active means inhibition above about 10%
GDH-TPI DR – counter-screen for M. tuberculosis FBA inhibitors: GDH-TPI dose response; GDH-TPI coupled enzyme assay, fluorescence, artifact counterscreen; shares compounds with FBA Mtb inh; IC50, µM; actives 79% (n = 170); call rule not given here
* hit, by the source's call; / = no result given; + = active, no number. Unless noted, no stated cut-off is given here; in the data, active means inhibition above about 27%; inactive means the rest.

SMILES	Mtb bLac sens	RecA intein inh	Rv3671c protease	GDH-TPI counter-1	Mtb UGM inh	FBA Mtb inh	Mtb FBA confirm	GDH-TPI counter-2	others
CCOCCCNC(=S)NCCCNc1nc2c(C)c(C)ccc2cc1C#N	/	/	/	2	/	47*	111*	79*
Cc1cc(-c2ccccc2)n2nc(N)nc2n1	-1	-4	-7	2	0	34*	97*	76*
CC(CCN1C(Nc2ccccc2)=NC[C@@H]1Cc1ccccc1)c1ccccc1 (some centres not stated)	1	2	1	6	2	0	/	/
CCC(C)NC(=O)CCC(=O)Nc1ccc2nc(N3CCOCC3)cc(C)c2c1 (configuration not stated)	-3	-2	0	22	-5	77*	3	-3
CCCNC(=O)C1(C)CCN(CCS(=O)(=O)c2ccc(C)cc2)C1 (configuration not stated)	/	/	/	-7	/	-1	/	/
COc1ccc(CNc2ncnc3c2[nH]c2cc(OC)c(OC)cc23)cc1	96	-1	16	-9	1	46*	106*	92*
Cc1c(OCC(=O)N(C)C)ccc2c3c(c(=O)oc12)CCCCC3	3	-2	-22	16	2	88*	1	-4
Clc1ccccc1-c1nnc(-c2ccc3c(c2)OCO3)o1	66	12	-6	1	4	33*	93*	63*
CC(=O)c1sc(Nc2nc3ccc(F)cc3s2)nc1C	54	-1	0	4	2	27*	+	161*
C=CCNC(=O)Cn1c(=O)c2c(ncn2CCC(C)C)n(Cc2ccccc2)c1=O	4	0	3	-3	2	2	/	/
Nc1cc2ccncc2c2ccccc12	12	-85	6	7	0	102*	+	+
COc1ccc(N2CC(C(=O)Nc3ccc(S(=O)(=O)Nc4nccs4)cc3)CC2=O)c(OC)c1 (configuration not stated)	2	/	2	0	0	0	/	/
CC1=C(C(=O)OC2CCCCC2)C(c2ccccc2Br)NC(=O)N1 (configuration not stated)	-2	-2	4	9	-1	1	/	/
O=C(COc1ccc(Br)cc1)N1CCN(C2CCCC2)CC1	-10	-1	4	6	2	33*	29*	13*
COc1ccc(C#Cc2c(-c3ccccc3)n(C)c3ccccc23)cc1	-4	/	-8	12	-1	10	/	/
O=C(c1cc(-c2cccc(Cl)c2)nc2ccccc12)N1CCN(c2ccccn2)CC1	82	14	-7	2	-2	-1	/	/
O=C(Cc1csc(NC(=O)c2ccc(F)cc2)n1)NO	73	-6	12	-9	1	-3	/	/
COc1ccc2c(CN3CCCCCCC3)cc(=O)oc2c1	/	/	/	/	/	82*	1	0
CC(C)c1ccc(NC(=O)COC(=O)Cn2cnc3c2c(=O)n(C)c(=O)n3C)cc1	/	/	/	1	/	-2	/	/
NS(=O)(=O)c1ccc(CCNc2ccn3nc(-c4ccc(OCCN5CCOCC5)cc4)cc3n2)cc1	/	/	/	4	/	21	/	/
O=C(NC(=S)NCC1CCCO1)c1ccc(Br)o1 (configuration not stated)	-3	1	0	-3	-1	-5	/	/
O=C(Nc1ccccc1)Nc1nnc([C@@H]2C[C@H](O)[C@@H](CO)O2)s1	/	/	/	1	/	0	/	/
CN1CCc2c(C#N)c(Cl)nc(Cl)c2C1	2	-6	3	13	2	68*	4	-2
COC(=O)c1ccc(COc2ccc3c(C)c(C)c(=O)oc3c2C)o1	/	-1	/	/	/	/	/	/
CCOP(=O)(OCC)c1nc(Cc2ccccc2)oc1NCc1ccccc1	3	0	9	6	-1	0	/	/
SMILES	Mtb bLac sens	RecA intein inh	Rv3671c protease	GDH-TPI counter-1	Mtb UGM inh	FBA Mtb inh	Mtb FBA confirm	GDH-TPI counter-2	others
COc1ccc(-c2cc(C(=O)NCc3ccco3)c3ccccc3n2)cc1	4	-4	-7	19	4	28*	/	+
CCOC(=O)c1nn(-c2cccc(Cl)c2)c2nc(CC(C)C)c(C#N)c(=O)n12	-17	-1	4	0	0	5	/	/
Cc1c(OC(C)C(=O)N[C@H](C(=O)O)c2ccccc2)ccc2c3c(c(=O)oc12)CCCC3 (some centres not stated)	3	-2	-5	28	5	81*	81*	59*
Clc1ccc2nc(-c3ccc(Cl)nc3)[nH]c2c1	12	3	-8	14	-1	36*	107*	82*
CCC(=O)Nc1ccc2c(c1)nc1n2CCN(C2CCCCC2)C1	-4	0	2	3	4	62*	92*	91*
CC1(CCc2ccc3c(c2)OCO3)NC(=O)c2ccccc2N1 (configuration not stated)	6	-7	7	-4	2	50*	150*	114*
Cn1c2ccc(F)cc2c2ncn(Cc3ccco3)c(=O)c21	-2	4	-3	10	-1	32*	98*	91*
Cc1c(NS(=O)(=O)c2cccc(C(=O)OCC(=O)c3ccc(Cl)cc3)c2)c(=O)n(-c2ccccc2)n1C	/	/	/	0	/	-1	/	/
Cc1ccc(S(=O)(=O)N(C)C)cc1NC(=O)c1cc(=O)c2ccccc2o1	-8	0	-8	1	4	4	/	/
CNc1nc(Nc2ccc(C(=O)OC)cc2)c2sccc2n1	/	/	/	25	/	4	/	/
CN1CCC(OC(c2ccccc2)c2ccccc2)CC1	-3	1	7	-3	0	0	/	/
Cc1cc2[nH]c(=O)cc(-c3ccccc3)n2n1	5	-4	1	6	-4	34*	153*	120*
O=c1[nH]c(N/N=C/c2ccccc2)nc2ccccc12	9	-6	-5	15	0	56*	-5	-5
CC(C(=O)Nc1ccc(C#N)cc1)N(C)Cc1cccs1 (configuration not stated)	-4	1	1	-4	0	77*	50*	40*
COC(=O)C1=C(c2cccc(OCc3ccccc3)c2)C[C@@H]2CC[C@H]1N2C(=O)NCCOc1ccccc1Cl	-5	/	-10	7	-3	0	/	/
CCN1CCN(c2cc(-c3ccccc3)nc3cc(-c4cccc(F)c4)nn23)CC1	100	-6	-3	21	-1	42*	76*	53*

From PubChem BioAssay
